This is an account of results in paper PMC7819943, “Rice protein-binding microarrays: a tool to detect cis-acting elements near promoter regions in rice”.

Over roughly 39,000 sequences, “fluorescence intensity (a.u.)” has its median near 4,300; the highest 2% begin near 39,000. The sample holds the highest values, similar sequences and a random draw of the others, so the mix is not that of the screen.

This experiment concerns the target T1, OsSMF1 (Oryza sativa, UniProt Q6ZLB0 1-436).
T1 sequence: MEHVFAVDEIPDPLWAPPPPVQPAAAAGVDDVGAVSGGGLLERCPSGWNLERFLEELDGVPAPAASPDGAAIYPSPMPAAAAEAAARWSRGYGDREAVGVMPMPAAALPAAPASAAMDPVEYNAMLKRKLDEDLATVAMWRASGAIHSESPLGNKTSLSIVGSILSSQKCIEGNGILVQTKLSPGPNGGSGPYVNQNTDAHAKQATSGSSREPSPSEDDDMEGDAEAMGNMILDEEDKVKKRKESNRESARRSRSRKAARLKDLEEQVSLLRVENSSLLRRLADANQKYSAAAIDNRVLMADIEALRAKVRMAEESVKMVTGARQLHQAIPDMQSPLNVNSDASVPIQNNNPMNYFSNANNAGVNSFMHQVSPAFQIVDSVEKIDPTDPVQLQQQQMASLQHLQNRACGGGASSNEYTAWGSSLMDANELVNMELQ
The experiment is described as follows: protein-binding microarray (RPBM); PBS, 2% BSA, 51.3 ng/ul salmon testes DNA, 50 uM zinc acetate, 200 nM TF, 25 C, 1 h; high values mean tight binding. The following applies: protein: recombinant; tags: N-terminal polyhistidine and DsRed monomer fusion (pET32a); chain copies: 2; label: CyDye5-dUTP incorporated in the synthesized complementary strand; 3' TTTTT single-stranded linker to array surface; dsDNA, one strand shown. In a few lines:
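Polyhistidine-tagged DsRed fusions of transcription factors, joined at the N-terminus, were expressed in E. coli BL21-CodonPlus and isolated on Ni–NTA. They were incubated at 200 nM for 1 h at 25 °C on a custom Agilent array, double-stranded and BSA-blocked, in PBS with 2% BSA, salmon testes DNA and 50 µM zinc acetate. The binding signal is per-feature fluorescence intensity (arbitrary units) read on an Axon 4000B scanner after washing.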
Consider “TATGGACACCATCCTTGTCATTGGGTTAGGACTGGCCTTACGGAGTCACCTAGTGCAG”, for which the binding signal is 3630 fluorescence intensity (a.u.).

In the case of “TAGGTTAGTGGTGGCTGGGTCGTCACGTCATTGCATTGCACGGAGTCACCTAGTGCAG”, the binding signal is 3270 fluorescence intensity (a.u.).

Consider “CAAGAGAAAATAGCCAAAATAATAGCAGTAAGAACACAATCGGAGTCACCTAGTGCAG”, for which the binding signal is 15400 fluorescence intensity (a.u.). Next, “GCTACTAAGGAGTACTACAATATTGCATCATCGTCATCATCGGAGTCACCTAGTGCAG”: 6340 fluorescence intensity (a.u.). In the case of “AACATGATTTAACAGGTAACAGTCGCCCATGCCATTCTTGCGGAGTCACCTAGTGCAG” it was 3350 fluorescence intensity (a.u.).

For the sequence “GGTTGATTATTCCGTCGGCGTCAGCCATCAGGTGCATCACCGGAGTCACCTAGTGCAG”, the binding signal was 3270 fluorescence intensity (a.u.). In the case of “ATTTCCAGTAAAAGTGGCATTGTTCAGACTTCAGTCATTACGGAGTCACCTAGTGCAG” it was 3530 fluorescence intensity (a.u.); in that of “GCGGCGCATCCAGGAGGTTGAGTCGAGCACGCCACCGCTGCGGAGTCACCTAGTGCAG”, 3420 fluorescence intensity (a.u.).

As to “GGCTGCGGCGCTGTCCCTCCGTCTGCGTGATCCGACAACCCGGAGTCACCTAGTGCAG”, the binding signal is 3800 fluorescence intensity (a.u.). In the case of “CTCCCTAGTCCACAAAACCTAGTGACGCGGCGAAACCCAACGGAGTCACCTAGTGCAG” it was 5660 fluorescence intensity (a.u.). In the case of “ATTTCAATGTCAAGATGAGAAGGGAATTTAAGAGCCTGCACGGAGTCACCTAGTGCAG” it was 22800 fluorescence intensity (a.u.); in that of “ACCACACCATCGAACATGGTGTAGCTCACGGTAGTCCCAACGGAGTCACCTAGTGCAG”, 41000 fluorescence intensity (a.u.); in that of “GGATAAGCACCGACGATTTGGTGGTAGATCTATATGGGTACGGAGTCACCTAGTGCAG”, 48000 fluorescence intensity (a.u.). In the case of “GCAGCCATTTACGCTTTCCACGTCAGTGCATGATGGAGTACGGAGTCACCTAGTGCAG” it was 16800 fluorescence intensity (a.u.).

Take “ATCTAGACACGCGCGCGCGCGCGCACATATATATATATATCGGAGTCACCTAGTGCAG”: the binding signal was 42600 fluorescence intensity (a.u.).

With “GAATGAAAACTCAGGGGTAAGTAGGAGATGACGCAAAGTTCGGAGTCACCTAGTGCAG”, the binding signal is 3580 fluorescence intensity (a.u.).

For “TGTGGACAATGCTAGAAAGTCTTACATTGTCAAACGGATGCGGAGTCACCTAGTGCAG”, the binding signal was 39500 fluorescence intensity (a.u.). Next, “TCGGATCGAATTGCCACGTAAGCGCCACGTCGATGCCACACGGAGTCACCTAGTGCAG”: 33000 fluorescence intensity (a.u.); “CACCAGCACATAAACACAAACCCACAGAAGACATTGCATTCGGAGTCACCTAGTGCAG”: 5420 fluorescence intensity (a.u.); “GAAACCCGGCCACATCACTCCTTCCCTATGCTCCAGTGAGCGGAGTCACCTAGTGCAG”: 8040 fluorescence intensity (a.u.). Next, “TTAATGCATACTGACAGCTGTTTATGTGCTTCAAATTTACCGGAGTCACCTAGTGCAG”: 4700 fluorescence intensity (a.u.); “TTCTTCTTGGTGGTGGTGGGGCCTGGAAACTATGTGACTTCGGAGTCACCTAGTGCAG”: 4270 fluorescence intensity (a.u.); “ACCCATAGAGATCGACACTATAGGTACCGGAATAACTAAACGGAGTCACCTAGTGCAG”: 63800 fluorescence intensity (a.u.). Next, “AGAAATCAACTTCAAACCTTTATTCTCAACATCAGGAGATCGGAGTCACCTAGTGCAG”: 26000 fluorescence intensity (a.u.); “TTCTCTTCCAAAGGAAATGTATAAATCCACCATTAACTTTCGGAGTCACCTAGTGCAG”: 19900 fluorescence intensity (a.u.). For “CGGCCCAGCAGGCGAGCGTGACGTGGACCGGTCGTTTCGCCGGAGTCACCTAGTGCAG”, the binding signal is 5650 fluorescence intensity (a.u.).

Take “TTGGCTGGAGCATCGTCACTACTATTCGACACTAAGGTGTCGGAGTCACCTAGTGCAG”: the binding signal is 3240 fluorescence intensity (a.u.). Next, “AGAATTCCGTGATACGCGCATACGCGTCGACAAGAGAAATCGGAGTCACCTAGTGCAG”: 3280 fluorescence intensity (a.u.). Next, “GCCTCGAACGACGTGTGGACGCGATGGAAGATGCGTTCTGCGGAGTCACCTAGTGCAG”: 3210 fluorescence intensity (a.u.). Next, “CCACGCGTCGTCGACGTACTGCGCGATGACGGCGGACTCGCGGAGTCACCTAGTGCAG”: 4700 fluorescence intensity (a.u.); “GGAAGGCGACGCGTTACTGTGCACGATGCGGACCTCGAAACGGAGTCACCTAGTGCAG”: 60400 fluorescence intensity (a.u.); “ACGCGCTCGCCTCGCGTCATCGGATCAAATGGTGGAGGCGCGGAGTCACCTAGTGCAG”: 3970 fluorescence intensity (a.u.). Regarding “TCGCTCGCTCGCCTGCCAAATCTGCATTGGTGCTAGGAGGCGGAGTCACCTAGTGCAG”, the binding signal is 3730 fluorescence intensity (a.u.). Next, “CATACATGGAAAAGACAAATCGCCTGGTGCATGAGGCGCTCGGAGTCACCTAGTGCAG”: 40600 fluorescence intensity (a.u.); “TCCTTTCGTTATCTGTACGGCAGTGACGTCCACGACTCGACGGAGTCACCTAGTGCAG”: 4340 fluorescence intensity (a.u.). On to “CTGCAGTACAACAAACATGATAGTACTTGAAATCATCTTGCGGAGTCACCTAGTGCAG”, for which the binding signal was 27400 fluorescence intensity (a.u.). In the case of “CAACAAGCGGGTGGCTGGAAGGTGTGTGTGTGAGAGAGAGCGGAGTCACCTAGTGCAG” it was 3180 fluorescence intensity (a.u.). On to “GATATCACAACCTGACCCACATTAGTCACACGCACTCACACGGAGTCACCTAGTGCAG”, for which the binding signal is 3790 fluorescence intensity (a.u.). In the case of “ATAAAGAATATGTAGAATTGGAACTATGCTAAGAGAAGAGCGGAGTCACCTAGTGCAG” it was 3280 fluorescence intensity (a.u.).

For the sequence “ATGAGTGTGAGTGTGGCATGCGTGCATGTGTAATAGTAAACGGAGTCACCTAGTGCAG”, the binding signal was 3480 fluorescence intensity (a.u.). Next, “TGGAGTAAACGATGAATACATGTTATAATAGTGTAGATTGCGGAGTCACCTAGTGCAG”: 65100 fluorescence intensity (a.u.); “GTAAGAATTGGCTGTTAGATTGGCTATAAATGAATTGGAGCGGAGTCACCTAGTGCAG”: 50800 fluorescence intensity (a.u.). In the case of “GTATTGTGTGTATTTATACATCATGAAAGAATAGAATAAACGGAGTCACCTAGTGCAG” it was 28600 fluorescence intensity (a.u.); in that of “CTATTGTATGAATTGGCTATAGATGATTTGGAGGCAGTAGCGGAGTCACCTAGTGCAG”, 3800 fluorescence intensity (a.u.).
